Screen size: about 320,000 compounds; about 22,000 (6.9%) were called active. Not shown: some 27% with an inconclusive outcome. Calls come from the whole dose curve; as a rule, active = well fitted inhibition curve with a large enough effect; inconclusive = small, poorly fitted or top-dose-only effect, or another doubt; inactive = no such curve, though single readings can be large or run the other way. What follows is part of a selection rich in actives, with near analogues and random picks from the rest. Entries that show only a call come without a potency.
Potency is the fitted concentration of half-maximal effect.

The assay can be described thus: Primary qHTS for delayed death inhibitors of the malarial parasite plastid, 96 hour incubation. The settings on record: P. falciparum luciferase reporter growth; series mostly up to 28.7 µM. The method in brief:
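Delayed-death screen, second-generation endpoint: infected erythrocytes, 2% hematocrit, 0.05% parasitemia final; 96 hours at 37 C, 5% CO2; luciferase detection reagent; luminescence decrease equals reduced growth.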
Background: qHTS replaces the single test concentration by a dilution series.
For the compound `O=C(c1cc2ccccc2s1)N1CCN(c2ccccn2)CC1`, the Potency entry was “inactive”. `O=C(NC1CCCC1)C(c1ccco1)N(C(=O)c1csnn1)c1ccccc1` (centres undefined): the Potency result was “inactive”. The same measure for `OCC[C@H]1C[C@@H](O)[C@H](O)[C@]2(OCCCc3ccccc32)O1`: “inactive”; for `Cc1ccc(N2CC(C(=O)Nc3cc(Cl)ccc3-n3cncn3)CC2=O)cc1` (centres undefined): “inactive”; for `COc1ccc(Cl)cc1NC(=O)CCN1CCOCC1`: “inactive”. For the compound `COc1cc(OC)c(N2CC(C(=O)Nc3cc(Cl)ccc3N3CCOCC3)CC2=O)cc1Cl` (centres undefined), the Potency was 11.7 µM (active).

Consider `CN(C(=O)CSc1nnc(C2CC2)n1C)C1CCCc2ccccc21` (centres undefined), for which the Potency result was “inactive”.

In the case of `Cc1cc(C)n2nc(C(=O)OCC(=O)N(CCC#N)c3ccc(F)cc3)nc2n1`, the Potency result is “inactive”. The same measure for `O=C(CCn1nnc2ccccc2c1=O)N[C@@H](Cc1c[nH]c2ccccc12)C(=O)O`: “inactive”; for `Cc1cccc(NC(=O)C2CCN(S(=O)(=O)c3cccc4cccnc34)CC2)c1`: 5.86 µM (active); for `COc1ccc(CCNC2=CC(=O)CC(C)(C)C2)cc1`: “inactive”.

Consider `COc1ccccc1N1CCN(C(=O)C2Cc3ccccc3CN2C(=O)c2ccco2)CC1` (centres undefined), for which the Potency result is “inactive”.

`O=C1/C(=C/c2cccs2)SC(=S)N1C1CCS(=O)(=O)C1` (centres undefined): the Potency result is “inactive”. As for `O=C(COC(=O)c1ccccc1)c1ccc2c(c1)OCCO2`, the Potency result was “inactive”.

Take `COc1cc2c(cc1OC)C(c1ccccc1Br)NC(=O)C2` (centres undefined): the Potency result is “inactive”.

For `CCOc1ccc(CN2CCNC(=O)C2CC(=O)NCCCC2CCCC2)cc1` (centres undefined), the Potency is 13.1 µM (active).

Consider `O=C(Nc1ccc(-n2cccn2)cc1)C1CCN(Cc2ccsc2)CC1`, for which the Potency result is “inactive”. In the case of `Nc1nc(NCC(=O)O)nc(N2CCCCCC2)c1[N+](=O)[O-]`, the Potency entry was “inactive”. For `Cc1nnc(NC(=O)/C=C/c2ccco2)s1`, the Potency result was “inactive”.

Consider `O=C(NCc1ccco1)/C(=C\c1cccc([N+](=O)[O-])c1)NC(=O)c1ccco1`, for which the Potency result is “inactive”. For the compound `O=[N+]([O-])c1ccc2oc(-c3cccc(O)c3)nc2c1`, the Potency result is “inactive”. The value for `CC1CN(C(=O)CCC(=O)NCCCN2CCC(Cc3ccccc3)CC2)c2cc(Cl)ccc2O1` (centres undefined) was “inactive”; that for `Cn1c(SCC(=O)N2CCCCC2)nc2c(c1=O)SCC2` was “inactive”; that for `Cc1[nH]c2ccccc2c1C(=O)CSCC(=O)O` was “inactive”. `COc1ccccc1N1CCN(S(=O)(=O)c2ccc3c(c2)NC(=O)CS3)CC1`: the Potency was 11.7 µM (active). The same measure for `CCCNC(=O)c1onc(CSc2ccc(F)cc2)c1C(=O)NC(C)C`: 11.7 µM (active); for `C=CCn1c(SCc2ccc(Cl)c(Cl)c2)nnc1C(CO)NC(=O)c1ccc(OC)cc1` (centres undefined): “inactive”. In the case of `NC(=O)Nc1cccc(C(F)(F)F)c1`, the Potency entry was “inactive”. The same measure for `COc1ccccc1-c1nn(Cc2ccccc2)cc1C(=O)N1CCN(c2ncccn2)CC1`: 13.1 µM (active).

The values are drawn from PubChem BioAssay AID504834 (National Center for Advancing Translational Sciences (NCATS), 2011).
